From PubChem
TrxR1 substrate = qHTS Assay for Substrates of Mammalian Selenoprotein Thioredoxin Reductase 1 (TrxR1): qHTS; purified TrxR1 substrate turnover, NADPH consumption readout; Potency, µM (highest dose often 114 µM), without a hit: top-dose activity change, negative = substrate turnover; 390,000 compounds, 0.01% hits; also: % is scaled to controls: 0 for no effect and ±100 for the full control effect; nearly all actives have a fitted effect of over 50% in size
Target sequence (O89049 whole entry, looked up): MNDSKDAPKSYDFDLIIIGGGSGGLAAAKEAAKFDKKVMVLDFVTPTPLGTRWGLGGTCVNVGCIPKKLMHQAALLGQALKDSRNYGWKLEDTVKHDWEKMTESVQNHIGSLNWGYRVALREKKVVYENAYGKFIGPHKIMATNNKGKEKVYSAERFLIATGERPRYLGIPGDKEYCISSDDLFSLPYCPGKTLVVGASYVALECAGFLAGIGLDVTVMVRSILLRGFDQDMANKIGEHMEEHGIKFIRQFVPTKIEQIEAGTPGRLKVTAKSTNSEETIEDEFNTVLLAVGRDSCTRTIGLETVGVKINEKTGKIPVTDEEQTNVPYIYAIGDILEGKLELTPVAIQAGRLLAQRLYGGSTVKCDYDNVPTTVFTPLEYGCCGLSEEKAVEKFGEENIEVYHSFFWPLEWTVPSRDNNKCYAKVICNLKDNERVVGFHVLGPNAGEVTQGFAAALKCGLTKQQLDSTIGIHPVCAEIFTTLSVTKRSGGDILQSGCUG
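Rat TrxR1, dispensed at 90 nM, was prereduced with 400 uM NADPH (final) for 5 min at ~22 deg C, then incubated with compound 15 min before 400 uM selenite. A first-read NADPH fluorescence drop versus no-compound background flagged substrates.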
IDH1 R132H inh = qHTS for Inhibitors of mutant isocitrate dehydrogenase 1 (IDH1): qHTS. 390,000 compounds, 0.093% hits. Potency, µM (top dose mostly 76.6 µM), for the others: at the highest dose activity change, negative = inhibition, usual class: inhibitors. AID 602179, 2012. Isocitrate dehydrogenase [NADP] cytoplasmic (Homo sapiens), O75874. IDH1-R132H enzyme, NADPH consumption, diaphorase/resazurin fluorescence; also: % is scaled to controls: 0 for no effect and ±100 for the full control effect; nearly all actives have a fitted effect of over 65% in size
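IDH1-R132H (0.5 ug/mL dispensed) in pH 7.5 Tris buffer was preincubated 30 min with compound, then given a substrate mix of 0.016 mM NADPH and 2 mM alpha-KG for 80 min at room temperature; remaining NADPH was read by diaphorase/resazurin fluorescence.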
Mito fusion yeast = qHTS Assay for Small Molecule Inhibitors of Mitochondrial Division or Activators of Mitochondrial Fusion; S. cerevisiae fusion-defective mutant growth rescue, CellTiterGlo 48 h; Potency, µM (series often up to 46.1 µM), for inactives: at the highest dose growth rescue (activation), actives largely listed as activators; 320,000 compounds, 0.23% hits; also: % of control where 0% means no effect; nearly all actives have a fitted effect of over 45% in size
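Luminescent cell viability in 1536-well qHTS format served as the measure of rescued growth in ts fusion-mutant S. cerevisiae cultured on non-fermentable YPEG for 48 hours at 37C.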
TrxR1 inh = qHTS Assay for Inhibitors of Mammalian Selenoprotein Thioredoxin Reductase 1 (TrxR1): qHTS; Thioredoxin reductase 1, cytoplasmic (Rattus norvegicus), O89049; recombinant rTrxR1, NADPH fluorescence consumption, selenite substrate; Potency, µM (titrated, usually from 114 µM), inactives show at the highest dose activity change, negative = inhibition, most hits filed as inhibitors; 390,000 compounds, 1% hits; AID 588453, 2011; also: % is scaled to controls: 0 for no effect and ±100 for the full control effect; nearly all actives have a fitted effect of over 65% in size
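Rat TrxR1 (90 nM in the dispensed reagent) was pre-reduced with 400 uM NADPH for 5 min at room temperature, then incubated with compound for 15 min. After 400 uM selenite was added, NADPH fluorescence (Ex 340/Em 450 nm) was followed for 8 min.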
Nrf2 block = Nrf2 qHTS screen for inhibitors; AID 504444, 2011; Potency, µM (titrated, usually from 46 µM), without a hit: top-dose activity change, negative = inhibition, most hits filed as inhibitors; 360,000 compounds, 2.1% hits; A549 ARE-Fluc reporter, luciferase luminescence, 18-24 h; also: % is scaled to controls: 0 for no effect and ±100 for the full control effect; nearly all actives have a fitted effect of over 60% in size
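Nrf2 activity is the BugLite luminescence, read 15 min after reagent at room temperature, following CellTiter-Fluor cytotoxicity readout (30 min, 37C). Compound titrations were applied for 18-24 h to 5000 A549 ARE_Fluc cells/well in 5% FBS OPTI-MEM.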
A549 tox = Nrf2 qHTS screen for inhibitors: counterscreen for cytotoxicity | 390,000 compounds, 0.16% hits | A549 ARE-Fluc cells, CellTiter-Fluor viability, 18-24 h | AID 504648, 2011 | Potency, µM (highest dose often 46 µM), without a hit: at the highest dose activity change, negative = cytotoxicity, usual class: inhibitors; also: % is scaled to controls: 0 for no effect and ±100 for the full control effect
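A549 ARE-Fluc cells in 5% FBS OPTI-MEM, 5000 cells/well, rested 2 h then exposed to compounds in concentration-response for 18-24 h at 37 °C. Viability by CellTiter-Fluor fluorescence (Ex 405/Em 525) after 30 min; luciferase luminescence (BugLite, 15 min, RT) read afterwards.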
* hit, by the source's call; ? = inconclusive; nt = no result shown; [ ] = remark or other dose. Compounds with a hit are over-represented: about 3.1% of the library has one in this group of screens. Calls follow the shape of the dose curve; as a rule, active = well fitted curve in the direction sought with a large enough effect; inconclusive = small, poorly fitted or top-dose-only effect, or another doubt; inactive = no such curve, though single readings can be large; an effect the other way counts as inactive or inconclusive. Potency is read from the fitted curve at half-maximal effect.

SMILES | TrxR1 substrate | IDH1 R132H inh | Mito fusion yeast | TrxR1 inh | Nrf2 block | A549 tox
COc1ccc(/C=N/n2cnn(Cc3ccccc3Cl)c2=S)cc1OC | -8%[57.1 µM] | -5% | 4% | -5%[57.1 µM] | 18µM* | 4%
COc1ccc(C(=O)C[n+]2cccc3cccc(O)c32)cc1 | 1% | nt | nt | 19% | nt | nt
COc1ccc(N(C(=O)c2cccnc2)S(=O)(=O)c2cccc([N+](=O)[O-])c2)cc1 | 0%[57.1 µM] | 0% | 0% | -16%[57.1 µM] | -3% | -6%
Cc1ccc(NC(=O)N2CC3CCCN3c3ccccc32)cc1C (centres undefined) | -7% | 15% | nt | -13% | ? | 8%
C=CCn1c(O)c(N=NC(=S)Nc2ccccc2F)c2ccccc21 | -2% | 12% | 0% | 8% | ? | ?
O=S(=O)(NCc1ccncc1)c1ccc(S(=O)(=O)NCC2CCCO2)cc1 (centres undefined) | 4% | -3% | 1% | 10% | 9.2µM* | -4%
Cc1cc(C(=O)Cn2nnc(-c3ccc(Cl)cc3)n2)c(C)n1CC1CCCO1 (centres undefined) | 10% | 5% | 2% | 15% | 13µM* | -9%
Cc1ccc(-c2cn3c(n2)sc2cc(C(=O)NC4CCCCCC4)ccc23)cc1 | 7%[11.4 µM] | 12% | nt | 8%[11.4 µM] | 18% | -1%
COc1ccc(C2SCC(=O)N2CCc2ccc(OC)c(OC)c2)cc1 (centres undefined) | 0% | 9% | 21% | 18% | 23µM* | -14%
OC(Cn1cncn1)(c1ccc(F)cc1)c1ccc(Cl)cc1 (centres undefined) | 5% | -1% | 7.1µM* | 21% | 4% | 3%
Cn1c(=O)c(=O)n(C)c2cc(S(=O)(=O)N3CCC(Cc4ccccc4)CC3)ccc21 | 5% | -1% | 2% | -16% | 1% | 11%
CCc1ccc(C(=O)COC(=O)C(Cc2c[nH]c3ccccc23)NC(=O)c2ccc(Br)cc2)cc1 (centres undefined) | 7% | -6% | nt | 5% | 6% | -4%
Cc1cc2nc(-c3ccccn3)c(-c3ccccn3)nc2cc1C | nt | nt | -20% | nt | nt | nt
Cc1nc(-c2cccc(NC(=O)Nc3ccc([N+](=O)[O-])cc3)c2)no1 | 1%[57.1 µM] | 5% | nt | 14%[57.1 µM] | nt | ?
Cc1cc(C)cc(-n2ccn(Cc3ccc(F)cc3)c(=O)c2=O)c1 | 8%[11.4 µM] | 21% | nt | 10% | 23µM* | 0%
c1ccc(-c2c(-c3ccccc3)n(Cc3ccco3)c3ncnc(NCCCn4ccnc4)c23)cc1 | 55% | 29µM* | -13% | ? | ? | ?
CC(C)Oc1ccc(CSC(=N)N)cc1 | -2% | 1% | 2% | 4% | 17% | -7%
CCCNC(=O)c1noc2c1CCc1cc(OC)ccc1-2 | -10% | -14% | -8% | ? | ? | 0%
O=C(N/N=C/c1ccc([N+](=O)[O-])s1)c1cccc(Br)c1 | 2%[57.1 µM] | 0% | 2% | -1%[57.1 µM] | 21µM* | ?
CC(=O)c1c(C)[nH]c(C(=O)OCC(=O)c2c(N)n(CC(C)C)c(=O)n(C)c2=O)c1C | 3% | 10% | -2% | 12% | 18µM* | -2%
COc1ccc(S(=O)(=O)Nc2cccc(F)c2)cc1C | -7% | -4% | 5% | 14% | -17% | 10%
CCc1nnc(NC(=O)c2ccc(S(=O)(=O)N(CC(C)C)CC(C)C)cc2)o1 | -9% | 0% | 16% | -5% | 16µM* | ?
COCCn1c(C)cc(C(=O)CSc2nnc(C)s2)c1C | -12% | 15% | -10% | -18% | 15µM* | -2%
Cc1ccc(S(=O)(=O)NCC(c2ccc(N(C)C)cc2)N2CCc3ccccc32)cc1C (centres undefined) | 7%[57.1 µM] | 5% | nt | 17%[57.1 µM] | nt | 0%
